Results on 5 molecules are retold here after PubChem BioAssay (NCATS).

Inconclusive results are not listed. The source made the active and inactive calls. Unless noted, calls follow the shape of the dose curve; as a rule, active = well fitted curve in the direction sought with a large enough effect; inconclusive = small, poorly fitted or top-dose-only effect, or another doubt; inactive = no such curve, though single readings can be large; an effect the other way counts as inactive or inconclusive.

Test [1] is described as follows: Primary qHTS for inhibitors of nuclear receptor binding SET domain protein 2 (NSD2) in an isogenic RCH-ACV NSD2 p.E1099K mutant (9B) (AID 1645876; also: nearly all actives have a fitted effect of over 70% in size; also: potency is read from the fitted curve at half-maximal effect). (In general: In qHTS, concentration-response curves come from the screen itself.)
Test [2] in a line: Primary qHTS for inhibitors of nuclear receptor binding SET domain protein 2 (NSD2) in an RCH-ACV wild type WT cells (2C) (AID 1645877). Also: nearly all actives have a fitted effect of over 70% in size. Also: potency is read from the fitted curve at half-maximal effect.
For test [3], the target named is Glutathione peroxidase 1 (Homo sapiens) (UniProt P07203). Description: Primary qHTS Assay for Inhibitors of Recombinant Selenoprotein Glutathione Peroxidase 1 (GPX1) (AID 1845191). Also: nearly all actives have a fitted effect of over 65% in size. An outline of the steps:
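GR-coupled readout: NADPH consumption tracked by fluorescence, ex 340/em 450 nm, at t=0 and after 15 min at RT. Final mix 10 nM GPX1, 1 mM GSH, 0.5 mM CHP, 0.5 mM NADPH, 100 nM GR, 0.01% BSA, following 30 min enzyme–compound preincubation.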

Test [4] can be described thus: qHTS drug screen for cell cycle checkpoint inhibitors in PARPi-resistant BRCA-mutant ovarian cancer cell lines. (AID 1963452; calls by dose curve; also: potency is read from the fitted curve at half-maximal effect). Conditions: PEO1/OlaR viability, CellTiter-Glo luminescence, 96 h; for Z-AUC: stronger effect = lower value. An outline of the steps:
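PEO1, PEO4 and PEO1/OlaR ovarian cancer cells, 600 per well, exposed 96 h at 37C to a dilution series. Viability read by CellTiter-Glo luminescence, normalized to DMSO and empty wells; activity summarized as Z-AUC.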

Test [5] concerns the target Phospholipid hydroperoxide glutathione peroxidase GPX4 (Homo sapiens) (UniProt P36969). Description: Primary qHTS Assay for Inhibitors of Recombinant Selenoprotein Glutathione Peroxidase 4 (GPX4) (AID 1845192). Also: series mostly up to about 50 µM; % is scaled to controls: 0 for no effect and ±100 for the full control effect; nearly all actives have a fitted effect of over 65% in size. Conditions: outcome: dose series up to 50 µM unless noted. An outline of the steps: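 Steps: GPX4 plus compound, 30 min RT; add GR/GSH/NADPH master mix; start with cumene hydroperoxide; read 340/450 nm fluorescence at 0 and 15 min. Finals were 200 nM GPX4, 1 mM GSH, 0.5 mM CHP, 0.5 mM NADPH, 100 nM GR.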

The nature of test [6]: NCATS anti-infectives library activity on HEK293 viability as a counter-qHTS vs the C. elegans viability qHTS (AID 1745854). Also: % is scaled to controls: 0 for no effect and ±100 for the full control effect. An outline of the steps: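 Cytotoxicity counter-screen to a worm viability qHTS: CellTiter-Glo luminescence read 10 min after reagent addition. Compounds (final up to 41.7 uM, a 1:5 dilution series) incubated 24 hr at 37C with 1,500 HEK293 cells per well; digitonin control.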

Where [7] appears, read: measured here: PEO1 parental Z-AUC.

Chain of Phospholipid hydroperoxide glutathione peroxidase GPX4 (Homo sapiens) (P36969 whole entry, looked up): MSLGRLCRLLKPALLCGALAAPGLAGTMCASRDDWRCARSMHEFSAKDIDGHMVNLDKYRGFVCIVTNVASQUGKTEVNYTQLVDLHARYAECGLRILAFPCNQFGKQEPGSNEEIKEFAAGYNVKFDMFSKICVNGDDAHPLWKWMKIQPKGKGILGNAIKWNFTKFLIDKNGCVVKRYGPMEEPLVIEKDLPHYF
Chain of Glutathione peroxidase 1 (Homo sapiens) (P07203 whole entry, looked up): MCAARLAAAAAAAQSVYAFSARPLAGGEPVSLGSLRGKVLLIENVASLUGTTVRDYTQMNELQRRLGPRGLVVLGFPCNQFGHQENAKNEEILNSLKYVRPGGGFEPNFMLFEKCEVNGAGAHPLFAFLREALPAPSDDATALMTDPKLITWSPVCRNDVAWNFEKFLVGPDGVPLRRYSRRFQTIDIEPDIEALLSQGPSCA

Turning to `Cn1cc(-c2ccc(-c3cncc(Cl)c3N3CCC4(CCNC4=O)CC3)cc2)cn1`, the Potency in test [1] is 8330 nM (active); in test [2], 833 nM (active). In addition, in test [3], the Potency result is “inactive”. Moreover, the Z-AUC was -1.1 (inactive) in test [4], -0.614 in test [4] (setting [7]) and -1.18 in test [4] (measured here: PEO4 Z-AUC).

Consider `Cc1cc(O)c(-c2ccc([C@@H](C)CN)cc2)c2c1[nH]c(=O)c1sccc12`, for which the Potency entry in test [1], in test [2], in test [3] and in test [5] was “inactive” throughout. The Z-AUC in test [4] was -2.55 (inactive); in test [4] (setting [7]) it was -2.78; in test [4] (measured here: PEO4 Z-AUC), -2.98.

On to `O=c1[nH]nc2c3c(cccc13)NC(CN1Cc3ccccc3C1)=N2`, for which the Potency in test [1] is 20900 nM (active); in test [2], 18600 nM (active). Moreover, the Potency result in test [6] and in test [3] was “inactive” in each case. Further, the Z-AUC was -0.263 (inactive) in test [4], -0.113 in test [4] (setting [7]) and -0.251 in test [4] (measured here: PEO4 Z-AUC).

For `Cc1onc(-c2ccc(F)cc2)c1COc1ccc(C(=O)N2CCS(=O)(=O)CC2)cn1`, the Potency result in test [1], in test [2], in test [3] and in test [5] was “inactive” in each case. The Z-AUC was 0.971 (inactive) in test [4], 1.31 in test [4] (setting [7]) and 0.844 in test [4] (measured here: PEO4 Z-AUC).

Regarding `CC(C)(C)c1[nH]cnc1/C=c1\[nH]c(=O)/c(=C/c2ccccc2)[nH]c1=O`, the values for the Potency in test [1], in test [2] and in test [4] were 118 nM (active), 118 nM (active) and 174 nM (active), respectively. The Potency entry in test [3] and in test [5] was “inactive” in each case. Besides, the Z-AUC in test [4] (setting [7]) was -2.5; in test [4] (measured here: PEO4 Z-AUC), -2.52.
